The text below walks through data of PubChem BioAssay.

The source made the active and inactive calls.

Test [1] can be described thus: binders of probe aFSTL3 on microarray, primary screen, stem cell growth factor project, biochemical, small-molecule microarray, fluorescence 635/667 (AID 1064).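 Also: measures binding of the biotinylated anti-FSTL3 antibody to printed compounds.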 The settings on record: higher = more signal.
Test [2] is described as follows: binders from COS7 lysate, DM2A8 probe, primary screen, torsin A project, cell lysate, small-molecule microarray, fluorescence 635/667 (AID 1065). The settings on record: higher = more signal, COS7 lysate expressing mutant human TOR1A.
Test [3] is described as follows: binders of probe aFGF2 on microarray, primary screen, stem cell growth factor project, biochemical, small-molecule microarray, fluorescence 635/667 (AID 1067).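 Also: measures binding of biotinylated aFGF2 protein to printed compounds on slides; z-score merges feature fluorescence and signal-to-noise across triplicate slides.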 The note with it: higher = more signal.
The nature of test [4]: binders of probe aFGF10 on microarray, primary screen, stem cell growth factor project, biochemical, small-molecule microarray, fluorescence 635/667 (AID 1071).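 Also: score merges 667 nm spot intensity and signal to noise from triplicate slides.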 The note with it: higher = more signal.
The target of test [5] is Neurogenic locus notch homolog protein 2 (Homo sapiens) (UniProt Q04721). The test can be described thus: Notch2 binders on small-molecule microarrays, primary screen, biochemical, small-molecule microarray, 635 nm fluorescence, stem cell growth factors (AID 1073). The note with it: Notch2 binding, higher = more signal.
The target of test [6] is Pro-neuregulin-1, membrane-bound isoform (Homo sapiens) (UniProt Q02297). Description: NRG1 binders on small-molecule microarrays, primary screen, psychiatric disease protein project, biochemical, small-molecule microarray, fluorescence 635/667 (AID 1075).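 Also: score combines 667 nm spot fluorescence with signal to noise.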 The settings on record: NRG1 binding, 635 nm fluorescence, higher = more signal.
The test system of test [7] is Neuregulin-1 EGF-like domain. Description: binders of neuregulin-1 EGF-like domain, primary screen, biochemical, small-molecule microarray, 635 nm fluorescence (AID 1081).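 Also: binding of the protein to compounds printed on small-molecule microarray slides.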 The settings on record: small-molecule microarray binding, higher = more signal.
Test [8] in a line: FRG1 promoter luciferase signal modulators, primary screen, FRG1 inhibition for FSHD, cell-based, C2C12 myotubes, firefly/Renilla luciferase, luminescence (AID 1084). The settings on record: higher = more signal, called active from +8 up or from −8 down.
Test [9] can be described thus: binders of probe aFST on microarray, primary screen, stem cell growth factor project, biochemical, small-molecule microarray, fluorescence 635/667 (AID 1086).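 Also: score merges 667 nm fluorescence with signal-to-noise of each printed compound spot.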 The settings on record: higher = more signal.
Test [10] is described as follows: binders of probe aHhip on microarray, primary screen, stem cell growth factor project, biochemical, small-molecule microarray, fluorescence 635/667 (AID 1087).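 Also: score merges spot fluorescence at 667nm with spot signal to noise ratio.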 The settings on record: higher = more signal.
In test [11] the test system is PRMT1 (protein arginine N-methyltransferase 1). Description: PRMT1 binders on small-molecule microarrays, primary screen, biochemical, small-molecule microarray, 635 nm fluorescence (AID 1088).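 Also: binding of Prmt1 protein to compounds spotted on small-molecule microarray slides.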 The settings on record: small-molecule microarray binding, higher = more signal.
A short description of test [12]: yeast growth modulation, basal conditions, primary screen, YJM789 clinical isolate, OD600, 24 h (AID 1089).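 Also: growth of clinical yeast isolate S. cerevisiae YJM 789 seeded 1000 cells per well; test concentration not given here.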 The note with it: S. cerevisiae YJM789 growth, higher = more signal, called active from +8 up or from −8 down.
Test [13] is described as follows: fission yeast growth modulation, primary screen, strain 972, OD600, 24 h, no modulator (AID 1090).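 Also: basal condition with compound alone and no growth modifier present; test concentration not given here.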 The note with it: S. pombe 972 growth, higher = more signal, called active from +8 up or from −8 down.
The nature of test [14]: S. cerevisiae growth modulation with rapamycin, primary screen, strain BY4716, OD600, 96 h (AID 1091). Also: test concentration not given here. The settings on record: higher = more signal, called active from +8 up or from −8 down.
The target of test [15] is Torsin-1A-interacting protein 2 (Homo sapiens) (UniProt Q8NFQ8). The test can be described thus: LULL1 binders on small-molecule microarray, primary screen, cell lysate, human LULL1 lysate, 635/667 nm fluorescence (AID 1092).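 Also: score merges per-feature 667 nm fluorescence with signal-to-noise.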 The settings on record: hLULL1 lysate binding, 635 nm fluorescence, higher = more signal.
Test [16] is described as follows: E. coli growth modulation, two-sided OD650, primary screen, E. coli filamentation project, strain DRC41, 24 h (AID 1093).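 Also: MC1000 strain lacking acrAB efflux and sulA so SOS filamentation is blocked; test concentration not given here.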 The settings on record: OD650, 24 h, higher = more signal, called active from +8 up or from −8 down.
A short description of test [17]: small-molecule microarray binders of probe aLefty2, primary screen, biochemical, biotinylated probe, 635/667 nm fluorescence (AID 1094).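 Also: score merges spot fluorescence near 667 nm with spot signal-to-noise ratio.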 The settings on record: higher = more signal.
The subject of test [18] is Noggin (protein binding on small-molecule microarray). Description: Noggin binders on small-molecule microarray, primary screen, biochemical, 635/667 nm fluorescence (AID 1095).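 Also: score merges 667 nm feature fluorescence with signal to noise over triplicate slides.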 The settings on record: 635 nm fluorescence, higher = more signal.
The target of test [19] is Neurogenic locus notch homolog protein 3 (Homo sapiens) (UniProt Q9UM47). The test can be described thus: NOTCH3 binders on small-molecule microarray, primary screen, biochemical, 635/667 nm fluorescence (AID 1096). The note with it: NOTCH3 binding, 635 nm fluorescence, higher = more signal.
Test [20] can be described thus: small-molecule microarray binders of probe aEGFR, primary screen, biochemical, biotinylated probe, 635/667 nm fluorescence (AID 1097).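 Also: probe is a biotinylated anti-EGFR antibody binding compounds printed on slides; score combines fluorescence near 667 nm and signal to noise of each spot.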 The settings on record: higher = more signal.

Neurogenic locus notch homolog protein 2 (Homo sapiens), sequence (Q04721 whole entry, looked up, canonical isoform): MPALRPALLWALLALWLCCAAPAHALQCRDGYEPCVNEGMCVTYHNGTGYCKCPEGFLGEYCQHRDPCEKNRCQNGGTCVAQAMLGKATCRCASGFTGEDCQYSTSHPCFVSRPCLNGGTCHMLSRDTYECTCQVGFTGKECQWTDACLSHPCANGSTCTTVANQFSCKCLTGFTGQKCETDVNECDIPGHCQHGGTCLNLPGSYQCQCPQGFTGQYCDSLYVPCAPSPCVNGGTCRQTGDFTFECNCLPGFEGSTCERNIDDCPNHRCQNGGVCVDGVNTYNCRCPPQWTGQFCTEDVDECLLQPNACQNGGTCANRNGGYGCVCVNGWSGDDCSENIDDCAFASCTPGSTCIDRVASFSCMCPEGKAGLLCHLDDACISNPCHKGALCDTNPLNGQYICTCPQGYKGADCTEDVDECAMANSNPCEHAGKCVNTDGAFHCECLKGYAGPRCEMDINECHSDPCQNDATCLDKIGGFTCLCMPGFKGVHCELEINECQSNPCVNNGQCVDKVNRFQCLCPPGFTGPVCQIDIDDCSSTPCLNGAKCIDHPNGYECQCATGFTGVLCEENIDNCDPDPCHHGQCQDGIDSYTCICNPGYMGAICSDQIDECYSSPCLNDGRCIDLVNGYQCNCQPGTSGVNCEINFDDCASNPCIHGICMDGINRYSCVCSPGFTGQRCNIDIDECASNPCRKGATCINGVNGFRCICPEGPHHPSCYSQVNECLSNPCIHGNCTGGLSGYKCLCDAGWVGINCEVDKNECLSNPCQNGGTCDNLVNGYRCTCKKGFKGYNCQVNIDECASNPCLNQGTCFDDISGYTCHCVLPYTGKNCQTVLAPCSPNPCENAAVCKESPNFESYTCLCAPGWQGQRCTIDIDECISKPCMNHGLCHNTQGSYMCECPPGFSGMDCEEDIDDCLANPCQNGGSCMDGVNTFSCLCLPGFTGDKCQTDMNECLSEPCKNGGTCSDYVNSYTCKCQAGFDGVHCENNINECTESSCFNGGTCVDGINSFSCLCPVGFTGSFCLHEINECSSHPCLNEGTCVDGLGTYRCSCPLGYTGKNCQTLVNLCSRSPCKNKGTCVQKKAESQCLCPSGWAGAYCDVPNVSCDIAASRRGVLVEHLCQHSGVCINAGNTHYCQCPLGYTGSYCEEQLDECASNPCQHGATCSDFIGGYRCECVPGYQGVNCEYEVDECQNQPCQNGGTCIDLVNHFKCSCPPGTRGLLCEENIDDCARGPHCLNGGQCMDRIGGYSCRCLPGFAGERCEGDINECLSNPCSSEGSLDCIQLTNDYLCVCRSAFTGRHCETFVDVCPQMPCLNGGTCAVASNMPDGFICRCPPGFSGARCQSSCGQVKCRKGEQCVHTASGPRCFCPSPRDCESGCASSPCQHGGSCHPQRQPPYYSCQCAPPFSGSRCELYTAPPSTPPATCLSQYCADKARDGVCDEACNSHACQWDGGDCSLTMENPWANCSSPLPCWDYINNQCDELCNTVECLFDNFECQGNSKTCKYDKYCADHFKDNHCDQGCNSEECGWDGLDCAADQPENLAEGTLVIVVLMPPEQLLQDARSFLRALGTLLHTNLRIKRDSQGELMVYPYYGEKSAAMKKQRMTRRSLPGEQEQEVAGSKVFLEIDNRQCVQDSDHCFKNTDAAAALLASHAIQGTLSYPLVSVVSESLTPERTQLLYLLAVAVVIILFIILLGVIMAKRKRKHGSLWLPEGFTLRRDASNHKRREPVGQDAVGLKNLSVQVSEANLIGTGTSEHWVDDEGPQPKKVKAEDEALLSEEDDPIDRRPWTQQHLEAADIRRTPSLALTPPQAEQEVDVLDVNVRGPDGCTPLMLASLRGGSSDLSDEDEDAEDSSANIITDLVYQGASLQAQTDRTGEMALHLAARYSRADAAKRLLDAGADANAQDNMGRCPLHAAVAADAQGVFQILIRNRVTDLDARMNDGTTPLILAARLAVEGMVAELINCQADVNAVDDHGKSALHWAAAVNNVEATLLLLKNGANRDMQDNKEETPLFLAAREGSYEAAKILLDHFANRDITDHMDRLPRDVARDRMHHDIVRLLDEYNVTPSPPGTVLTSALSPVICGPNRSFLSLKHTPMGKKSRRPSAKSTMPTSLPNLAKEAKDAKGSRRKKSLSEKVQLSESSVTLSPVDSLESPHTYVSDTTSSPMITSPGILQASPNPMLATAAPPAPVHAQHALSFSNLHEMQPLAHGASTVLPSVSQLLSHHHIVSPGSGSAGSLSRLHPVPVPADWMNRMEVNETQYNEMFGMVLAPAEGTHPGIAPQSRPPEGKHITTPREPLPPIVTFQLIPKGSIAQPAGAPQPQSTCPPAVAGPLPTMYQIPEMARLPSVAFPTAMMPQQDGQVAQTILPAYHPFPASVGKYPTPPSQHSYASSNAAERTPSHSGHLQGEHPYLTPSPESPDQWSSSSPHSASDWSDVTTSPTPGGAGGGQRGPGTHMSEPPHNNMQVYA
Neurogenic locus notch homolog protein 3 (Homo sapiens), sequence (Q9UM47 whole entry, looked up): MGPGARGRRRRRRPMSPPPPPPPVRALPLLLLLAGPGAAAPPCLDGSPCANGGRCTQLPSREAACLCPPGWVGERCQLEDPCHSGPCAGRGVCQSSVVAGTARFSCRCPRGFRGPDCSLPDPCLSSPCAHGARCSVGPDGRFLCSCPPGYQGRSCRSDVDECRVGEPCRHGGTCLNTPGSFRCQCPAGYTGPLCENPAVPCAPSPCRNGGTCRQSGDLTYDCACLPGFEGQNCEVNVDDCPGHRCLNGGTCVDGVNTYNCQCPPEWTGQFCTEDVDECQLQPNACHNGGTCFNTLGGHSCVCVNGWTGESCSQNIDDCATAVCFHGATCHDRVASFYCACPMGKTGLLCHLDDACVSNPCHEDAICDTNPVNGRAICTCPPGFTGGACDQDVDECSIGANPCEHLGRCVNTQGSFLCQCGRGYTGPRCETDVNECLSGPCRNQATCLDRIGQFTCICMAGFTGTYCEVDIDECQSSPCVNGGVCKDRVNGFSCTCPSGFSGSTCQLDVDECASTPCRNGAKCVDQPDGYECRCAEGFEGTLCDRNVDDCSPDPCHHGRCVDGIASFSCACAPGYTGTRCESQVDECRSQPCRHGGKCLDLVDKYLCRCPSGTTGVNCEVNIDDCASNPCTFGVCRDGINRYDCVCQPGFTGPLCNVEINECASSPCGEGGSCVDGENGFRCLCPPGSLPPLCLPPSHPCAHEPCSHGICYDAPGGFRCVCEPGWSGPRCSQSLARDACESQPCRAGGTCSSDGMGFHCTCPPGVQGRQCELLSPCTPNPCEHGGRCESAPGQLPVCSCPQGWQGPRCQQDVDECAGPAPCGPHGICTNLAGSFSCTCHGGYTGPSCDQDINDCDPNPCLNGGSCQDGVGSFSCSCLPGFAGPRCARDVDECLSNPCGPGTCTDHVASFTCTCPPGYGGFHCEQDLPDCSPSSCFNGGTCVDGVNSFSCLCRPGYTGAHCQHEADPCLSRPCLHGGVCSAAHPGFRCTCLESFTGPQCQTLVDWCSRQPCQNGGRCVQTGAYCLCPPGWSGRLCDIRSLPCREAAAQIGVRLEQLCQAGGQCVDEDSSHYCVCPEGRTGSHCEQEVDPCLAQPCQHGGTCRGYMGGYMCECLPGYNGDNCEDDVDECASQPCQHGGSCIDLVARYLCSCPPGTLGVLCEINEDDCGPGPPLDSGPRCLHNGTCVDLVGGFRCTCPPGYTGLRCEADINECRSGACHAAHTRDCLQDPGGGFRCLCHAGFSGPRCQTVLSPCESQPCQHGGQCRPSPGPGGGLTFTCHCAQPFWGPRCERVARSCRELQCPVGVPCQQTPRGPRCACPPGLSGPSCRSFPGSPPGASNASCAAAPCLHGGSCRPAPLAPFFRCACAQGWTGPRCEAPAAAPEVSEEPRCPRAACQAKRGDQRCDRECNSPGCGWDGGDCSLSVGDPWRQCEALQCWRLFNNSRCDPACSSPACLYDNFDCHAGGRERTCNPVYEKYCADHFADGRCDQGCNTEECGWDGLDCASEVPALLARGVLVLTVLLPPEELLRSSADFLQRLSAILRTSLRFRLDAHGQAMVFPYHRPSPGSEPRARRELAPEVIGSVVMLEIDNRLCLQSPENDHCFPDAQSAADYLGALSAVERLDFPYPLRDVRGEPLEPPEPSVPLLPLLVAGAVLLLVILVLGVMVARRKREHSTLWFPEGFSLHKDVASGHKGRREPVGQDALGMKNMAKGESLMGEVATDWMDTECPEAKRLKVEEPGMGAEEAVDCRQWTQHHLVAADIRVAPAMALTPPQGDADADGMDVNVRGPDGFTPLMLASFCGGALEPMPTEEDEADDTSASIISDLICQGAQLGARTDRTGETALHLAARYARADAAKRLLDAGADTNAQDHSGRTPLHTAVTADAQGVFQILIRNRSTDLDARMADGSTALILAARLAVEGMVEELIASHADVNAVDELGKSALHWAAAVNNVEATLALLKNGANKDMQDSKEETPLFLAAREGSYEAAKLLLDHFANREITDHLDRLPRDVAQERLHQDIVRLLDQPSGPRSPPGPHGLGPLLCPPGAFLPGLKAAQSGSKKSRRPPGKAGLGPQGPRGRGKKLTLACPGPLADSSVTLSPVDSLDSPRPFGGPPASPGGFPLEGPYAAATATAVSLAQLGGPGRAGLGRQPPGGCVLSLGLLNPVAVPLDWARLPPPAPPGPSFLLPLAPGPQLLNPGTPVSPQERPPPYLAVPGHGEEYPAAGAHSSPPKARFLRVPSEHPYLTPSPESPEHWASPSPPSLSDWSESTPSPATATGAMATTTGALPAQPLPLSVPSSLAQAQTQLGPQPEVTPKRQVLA

With `COc1ccc(C(=O)Nc2cccc(CN3C(=O)[C@]4(O[C@H](CC(=O)N5Cc6ccccc6C[C@H]5CO)[C@@H]([Si](C)(C)c5ccc(OC)cc5)[C@@H]4C)c4ccccc43)c2)cc1`, the composite z-score was -0.24 in [1]; 0.822 in test [2]; -0.159 in test [3]; 0.426 in [4]; 0.424 in test [5]; 0.466 in [6]. For the same compound, the composite z-score in [7] is 0.762; in test [9], 0.208; in test [10], -0.211; in test [11] it was 1.55; in [15], 0.906; in test [17], -0.186. In addition, the composite z-score in [18] was 1.73; in test [19], 1.1; in test [20], -0.027. Further, the z-score is -1.66 (inactive) in test [8]; 0.143 (inactive) in test [12]; 1.46 (inactive) in test [13]; 1.79 (inactive) in test [14]; 2.31 (inactive) in test [16].

For `COC(=O)C[C@H]1O[C@@]2(C[C@@H]1[Si](C)(C)C)C(=O)N(C)c1ccccc12`, the composite z-score in test [1] was -0.469; in test [2], 0.105; in test [3] it was -0.129; in test [4], 0.487; in [5], 0.833; in test [6], 0.22. The composite z-score in test [7] was 0.672; in test [9], 0.607; in [10] it was -0.0645; in test [11], 0.447; in [15], 1.2; in test [17] it was -0.15. For the same compound, the composite z-score in test [18] was found to be 0.297; in test [19], 0.764; in test [20], 0.0747. In addition, the z-score in test [8] is -0.933 (inactive); in test [12] it was -2.53 (inactive); in [13], -2.4 (inactive); in test [14], -1.5 (inactive); in test [16], 1.62 (inactive).

For the compound `Cc1ccc(S[C@]2(C(=O)NC3CC3)CC(=O)N(C(C)C)[C@@H]2c2ccc(CO)cc2I)cc1`, the composite z-score in test [1] was -0.113; in test [2] it was 0.38; in test [3], -0.0234; in test [4], 0.0084; in test [5], -0.372; in test [6], 1.89. Besides, the composite z-score was 1.07 in test [7]; 0.933 in test [9]; -0.318 in test [10]; 1.27 in [11]; 2.83 in test [15]; -0.0865 in [17]. Moreover, the composite z-score in [18] was -0.294; in test [19], 0.624; in test [20], -0.196. Further, the z-score in test [8] is -0.0443 (inactive); in test [12], -0.812 (inactive); in [13], -2.43 (inactive); in [14], -0.2 (inactive); in test [16] it was -1.34 (inactive).

Take `CCOC(=O)C1=C[C@@H](C(C)(C)C)N(S(=O)(=O)c2ccc(C)cc2)[C@H]1c1ccc(C#N)cc1`: the composite z-score in test [1] was 0.116; in [2], 0.255; in [3], -0.0181; in [4] it was 0.707; in [5], 1.35; in [6] it was 1.32. Besides, the composite z-score amounted to 1.22 in test [7]; 0.313 in [9]; 0.144 in test [10]; 1.56 in test [11]; 2.88 in test [15]; 0.419 in test [17]. In addition, the composite z-score turned out to be 0.198 in [18], 1.01 in test [19] and 0.126 in [20]. Besides, the z-score was -0.793 (inactive) in test [8]; 0.3 (inactive) in test [12]; 2.17 (inactive) in test [13]; 1.75 (inactive) in test [14]; 0.0374 (inactive) in test [16].

As to `C=C(COC)C(=O)CC[C@H](OC(=O)c1cccnc1)c1ccc(OCCO)cc1`, the composite z-score in test [1] was -0.21; in [2], 0.43; in test [3] it was -0.133; in test [4], 1.2; in test [5] it was 0.144; in [6] it was 0.865. Further, the composite z-score in test [7] was 1.29; in test [9] it was 0.21; in test [10], -0.0618; in [11], 1.52; in test [15], 1.48; in [17], -0.155. Moreover, the composite z-score in test [18] was 1.22; in test [19], 0.78; in [20] it was -0.113. The z-score was -0.742 (inactive) in [8]; -0.191 (inactive) in test [12]; -1.48 (inactive) in test [13]; 0.535 (inactive) in test [14]; 0.105 (inactive) in [16].
